From PubChem BioAssay
Active and inactive are the calls of the source. Unless noted, no rule for the calls is given here.

Legend:
[1] = compounds binding Alexa647 anti-His antibody – biochemical, small-molecule microarray, 635 nm fluorescence, artefact control for SMM control protein annotation, primary screen (AID 1128); settings: higher = more signal;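 also: score merges feature fluorescence with signal-to-noise for each printed compound spot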
[2] = tested on: Human papillomavirus type 1a E7 protein (residues 1-88); assay: HPV1a E7 small-molecule binders, primary screen, biochemical, small-molecule microarray, residues 1-88, 635 nm (AID 1129); settings: small-molecule microarray binding, fluorescence 635 nm; higher = more signal
[3] = biological target: Focal adhesion kinase 1 (Homo sapiens) (UniProt Q05397); assay: PTK2 protein binding on printed compound slides – biochemical, small-molecule microarray, 635/667 nm fluorescence, BSA, DTT, primary screen (AID 1130); settings: 635 nm fluorescence, higher = more signal;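 also: composite of spot emission at 667 nm and signal to noise over triplicate slides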
[4] = tested on: Fibrinogen (Alexa647-labelled); assay: Alexa647-fibrinogen binding to printed small molecules – biochemical, small-molecule microarray, 635/667 nm fluorescence, artefact control for SMM control-protein annotation, profiling panel (AID 1131); settings: fibrinogen-A647 binding fluorescence, higher = more signal;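 also: z-score merges 667 nm fluorescence with per-spot signal-to-noise over triplicate slides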
[5] = biological target: Follistatin (Homo sapiens) (UniProt P19883); assay: FST protein binding to printed compounds – biochemical, small-molecule microarray, 635/667 nm fluorescence, primary screen (AID 1132); settings: 635 nm fluorescence, higher = more signal
[6] = biological target: Fibroblast growth factor 2 (Homo sapiens) (UniProt P09038); assay: basic fibroblast growth factor binding to printed compounds – biochemical, small-molecule microarray, 635/667 nm fluorescence, primary screen (AID 1133); settings: FGF2, fluorescence 635/667, higher = more signal
[7] = JC-1 mitochondrial potential readout, lung cancer cells – cell-based, A549, JC-1 fluorescence, basal, 24 h, 100 nL, profiling panel (AID 1138); settings: higher = more signal;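 also: A549 lung adenocarcinoma cells under basal conditions with no added stimulus; test concentration not given here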
[8] = tested on: Lefty1; assay: Lefty1 protein binding to printed compounds – biochemical, small-molecule microarray, 635/667 nm fluorescence, primary screen (AID 1139); settings: fluorescence 635/667, higher = more signal
[9] = tested on: wheat germ agglutinin (Triticum aestivum), Alexa647-labelled; assay: Alexa647-WGA lectin binding to printed small molecules – biochemical, small-molecule microarray, 635/667 nm fluorescence, artefact control for SMM control-protein annotation, profiling panel (AID 1140); settings: WGA-A647 binding, 635 nm fluorescence, higher = more signal;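 also: score merges 667 nm feature emission with signal to noise over triplicate slides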
[10] = biological target: Luciferin 4-monooxygenase (Photinus pyralis) (UniProt P08659); assay: inhibition of purified Photinus pyralis luciferase – biochemical, luminescence, purified enzyme, 2006 set, primary screen (AID 1141); settings: purified firefly luciferase, SteadyGlo luminescence, 30 min; higher = more signal, called active from +8 up or from −8 down;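 also: cell-free assay with purified firefly luciferase at 100 ng per well in PBS; test concentration not given here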
[11] = tested on: Wnt5a (protein binding on small-molecule microarray); assay: small molecules binding Wnt5a protein – biophysical, small-molecule microarray, 635/667 nm fluorescence, primary screen (AID 1142); settings: 635 nm fluorescence, higher = more signal;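 also: fluorescence read at 667 nm with signal to noise per printed feature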
[12] = ATP-based viability of Huh7 replicon cells – cell-based, CellTiter-Glo luminescence, basal, 48 h, cytotoxicity control for HCV replication inhibitor project, primary screen (AID 1143); settings: higher = more signal, called active from +8 up or from −8 down;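 also: Huh7 hepatoma cells carrying a hepatitis C replication reporter with no stimulus; test concentration not given here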
[13] = Pseudomonas biofilm growth suppression – PAO1 strain, BacTiter-Glo luminescence, LB-PBS, primary screen (AID 1144); settings: P. aeruginosa PAO1 biofilm, 12 h, higher = more signal
[14] = basal CRE-LacZ reporter activity in PC12 – cell-based, unstimulated, primary screen (AID 1145); settings: no forskolin, luminescence, 4.5 h, higher = more signal, called active from +8 up or from −8 down
[15] = forskolin-driven CRE-LacZ activity in PC12 – cell-based, CRE-LacZ reporter, forskolin-stimulated, primary screen (AID 1146); settings: luminescence, 4.5 h, higher = more signal, called active from +8 up or from −8 down;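 also: PC12 cells with 6xCRE LacZ reporter stimulated by forskolin 10 µM; beta-galactosidase reporter signal reflecting CREB driven transcription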
[16] = biological target: Streptavidin (Streptomyces avidinii) (UniProt P22629); assay: compounds binding control protein streptavidin – biophysical, small-molecule microarray, 635/667 nm fluorescence, artefact control for SMM compound annotation, primary screen (AID 1147); settings: higher = more signal;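 also: signal reflects streptavidin binding to arrayed compounds as a control protein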
[17] = probe aInhba binding on compound microarray – biochemical, small-molecule microarray, 635/667 nm fluorescence, primary screen (AID 1148); settings: higher = more signal;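 also: score merges 667nm spot fluorescence with signal-to-noise for antibody binding to printed compounds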
[18] = biological target: Torsin-1A (Homo sapiens) (UniProt O14656); assay: TOR1A wild-type binding on microarray – cell lysate, small-molecule microarray, lysate, 635/667 nm, primary screen (AID 1149); settings: COS7 hTOR1A-WT lysate, 635 nm fluorescence, higher = more signal
[19] = biological target: Torsin-1A (Homo sapiens) (UniProt O14656); assay: torsin A mutant lysate binding on microarrays – cell lysate, small-molecule microarray, COS7 lysate, 635/667 nm fluorescence, primary screen (AID 1150); settings: COS7 hTOR1A mutant lysate, 635 nm fluorescence, higher = more signal;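 also: score pools 667 nm emission and signal to noise measuring lysate protein binding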
[20] = tested on: Sonic hedgehog protein (Shh); assay: Sonic hedgehog microarray binding compounds – biochemical, small-molecule microarray, 635/667 nm fluorescence, primary screen (AID 1151); settings: 635 nm fluorescence, higher = more signal;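 also: Shh protein binding to compounds spotted on small-molecule microarray slides; score combines spot fluorescence intensity with signal-to-noise across triplicate slides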

Sequence of Luciferin 4-monooxygenase (Photinus pyralis) (P08659 whole entry, looked up): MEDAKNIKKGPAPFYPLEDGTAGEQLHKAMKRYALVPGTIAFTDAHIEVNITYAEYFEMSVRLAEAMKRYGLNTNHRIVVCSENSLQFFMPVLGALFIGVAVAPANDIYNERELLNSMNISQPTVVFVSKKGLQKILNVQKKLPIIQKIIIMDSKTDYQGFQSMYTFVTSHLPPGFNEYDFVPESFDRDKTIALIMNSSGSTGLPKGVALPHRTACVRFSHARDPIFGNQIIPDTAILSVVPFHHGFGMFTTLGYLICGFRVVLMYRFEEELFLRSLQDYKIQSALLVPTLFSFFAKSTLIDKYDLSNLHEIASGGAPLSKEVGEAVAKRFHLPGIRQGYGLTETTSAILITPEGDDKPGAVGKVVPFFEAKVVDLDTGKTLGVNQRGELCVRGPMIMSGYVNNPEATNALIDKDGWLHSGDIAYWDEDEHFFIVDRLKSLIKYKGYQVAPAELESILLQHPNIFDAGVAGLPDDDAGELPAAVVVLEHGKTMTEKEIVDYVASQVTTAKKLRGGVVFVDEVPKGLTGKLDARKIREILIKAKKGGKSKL
Sequence of Torsin-1A (Homo sapiens) (O14656 whole entry, looked up): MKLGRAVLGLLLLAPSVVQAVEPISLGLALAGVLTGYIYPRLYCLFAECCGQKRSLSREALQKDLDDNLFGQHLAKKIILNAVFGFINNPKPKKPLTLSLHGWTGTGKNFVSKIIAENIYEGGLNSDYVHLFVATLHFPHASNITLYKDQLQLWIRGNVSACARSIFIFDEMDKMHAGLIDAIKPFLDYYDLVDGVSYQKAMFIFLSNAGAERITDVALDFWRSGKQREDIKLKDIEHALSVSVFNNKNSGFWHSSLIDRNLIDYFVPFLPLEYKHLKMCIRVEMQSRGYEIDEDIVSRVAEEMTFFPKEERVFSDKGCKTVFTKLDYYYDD
Sequence of Focal adhesion kinase 1 (Homo sapiens) (Q05397 whole entry, looked up): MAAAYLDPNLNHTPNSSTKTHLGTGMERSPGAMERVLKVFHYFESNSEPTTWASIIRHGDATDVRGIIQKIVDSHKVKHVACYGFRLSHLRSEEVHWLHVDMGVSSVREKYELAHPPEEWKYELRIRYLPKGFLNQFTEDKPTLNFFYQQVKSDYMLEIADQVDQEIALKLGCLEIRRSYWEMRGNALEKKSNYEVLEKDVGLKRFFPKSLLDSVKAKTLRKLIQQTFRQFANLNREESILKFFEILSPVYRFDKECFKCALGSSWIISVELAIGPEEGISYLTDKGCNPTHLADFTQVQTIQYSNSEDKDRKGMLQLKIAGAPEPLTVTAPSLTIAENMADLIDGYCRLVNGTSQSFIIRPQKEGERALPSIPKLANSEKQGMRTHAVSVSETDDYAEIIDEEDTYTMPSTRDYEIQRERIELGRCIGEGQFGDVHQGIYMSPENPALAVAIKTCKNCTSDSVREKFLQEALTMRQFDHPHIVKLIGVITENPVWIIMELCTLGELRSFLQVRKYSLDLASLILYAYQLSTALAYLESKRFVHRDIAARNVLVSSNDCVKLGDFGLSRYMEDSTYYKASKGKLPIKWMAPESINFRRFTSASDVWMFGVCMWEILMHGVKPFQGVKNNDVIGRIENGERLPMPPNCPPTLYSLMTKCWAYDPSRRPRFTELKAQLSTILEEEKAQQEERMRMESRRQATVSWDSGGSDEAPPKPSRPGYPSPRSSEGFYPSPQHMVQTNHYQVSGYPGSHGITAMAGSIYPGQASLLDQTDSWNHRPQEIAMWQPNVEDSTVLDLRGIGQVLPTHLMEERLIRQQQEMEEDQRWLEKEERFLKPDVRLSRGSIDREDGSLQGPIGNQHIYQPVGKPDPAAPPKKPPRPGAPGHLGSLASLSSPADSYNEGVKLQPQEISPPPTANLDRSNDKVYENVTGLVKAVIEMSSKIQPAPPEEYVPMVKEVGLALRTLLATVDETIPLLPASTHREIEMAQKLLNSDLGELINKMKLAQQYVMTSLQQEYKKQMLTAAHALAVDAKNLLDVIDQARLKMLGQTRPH
Sequence of Streptavidin (Streptomyces avidinii) (P22629 whole entry, looked up): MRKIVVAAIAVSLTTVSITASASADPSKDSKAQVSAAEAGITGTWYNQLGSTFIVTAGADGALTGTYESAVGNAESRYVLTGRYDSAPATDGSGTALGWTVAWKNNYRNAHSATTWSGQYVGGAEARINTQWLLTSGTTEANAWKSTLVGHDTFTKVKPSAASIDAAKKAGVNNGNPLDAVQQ
Sequence of Follistatin (Homo sapiens) (P19883 whole entry, looked up): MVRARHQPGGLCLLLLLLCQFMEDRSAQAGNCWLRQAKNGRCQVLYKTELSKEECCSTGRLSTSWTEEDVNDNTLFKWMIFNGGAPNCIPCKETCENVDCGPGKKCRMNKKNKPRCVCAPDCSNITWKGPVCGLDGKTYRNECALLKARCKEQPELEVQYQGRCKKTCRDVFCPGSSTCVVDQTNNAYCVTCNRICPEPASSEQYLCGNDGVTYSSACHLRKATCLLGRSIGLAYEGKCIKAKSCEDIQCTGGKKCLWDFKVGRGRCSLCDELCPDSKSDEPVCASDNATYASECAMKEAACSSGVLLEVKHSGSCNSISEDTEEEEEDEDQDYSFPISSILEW
Sequence of Fibroblast growth factor 2 (Homo sapiens) (P09038 whole entry, looked up): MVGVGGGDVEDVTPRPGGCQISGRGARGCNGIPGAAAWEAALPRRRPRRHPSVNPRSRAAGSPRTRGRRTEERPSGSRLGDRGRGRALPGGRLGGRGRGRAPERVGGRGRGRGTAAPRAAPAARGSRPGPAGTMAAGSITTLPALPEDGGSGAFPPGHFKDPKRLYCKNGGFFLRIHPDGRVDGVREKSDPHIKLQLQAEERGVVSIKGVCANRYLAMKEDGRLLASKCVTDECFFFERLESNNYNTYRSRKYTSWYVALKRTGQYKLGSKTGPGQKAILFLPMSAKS

| Compound | composite z-score [1] | composite z-score [2] | composite z-score [3] | composite z-score [4] | composite z-score [5] | composite z-score [6] | z-score [7] | composite z-score [8] | composite z-score [9] | z-score [10] | composite z-score [11] | z-score [12] | z-score [13] | z-score [14] | z-score [15] | composite z-score [16] | composite z-score [17] | composite z-score [18] | composite z-score [19] | composite z-score [20] |
| --- | --- | --- | --- | --- | --- | --- | --- | --- | --- | --- | --- | --- | --- | --- | --- | --- | --- | --- | --- | --- |
| C=CCNC(=O)[C@@H]1[C@H]2C(=O)O[C@H](c3ccccc3)[C@H](c3ccccc3)N2[C@H](c2ccc(O)cc2)[C@@]12C(=O)N(C(=O)OCCOC)c1ccc(C#CCCO)cc12 | 1.45 | 0.779 | 0.863 | 0.389 | 1.19 | 1.25 | 0.703 | 0.531 | 0.862 | -0.52 (inactive) | 0.905 | -0.2 (inactive) | 0.171 (inactive) | -0.337 (inactive) | 0.243 (inactive) | 0.945 | 0.198 | 0.463 | 0.235 | 2.07 |
| COC(=O)[C@@]1(Cc2ccccc2CN=[N+]=[N-])N=C(c2ccc(OCCCO)cc2)O[C@H]1c1ccccc1CN=[N+]=[N-] | -0.242 | 0.113 | -0.198 | -0.819 | -0.261 | -0.167 | -0.546 | -1.09 | 0.495 | -2.23 (inactive) | 1.25 | -4.34 (inactive) | -0.166 (inactive) | 1.75 (inactive) | -0.547 (inactive) | -0.754 | -0.154 | -2.13 | 0.0755 | -0.427 |
| C=C(COC)C(=O)CC[C@H](OC(=O)c1cccnc1)c1ccc(CO)o1 | 0.784 | 0.113 | -0.163 | 0.978 | 1.34 | 1.26 | -0.595 | 1.15 | 0.264 | -0.721 (inactive) | 0.196 | -0.319 (inactive) | 0.312 (inactive) | 0.522 (inactive) | 0.756 (inactive) | -0.184 | 0.13 | 2.19 | -0.0291 | 1.41 |
| COCCOC(=O)N1C(=O)[C@@]2(c3cc(C#CCNC(N)=O)ccc31)[C@H](c1ccc(OCCO)cc1)N1[C@H](c3ccccc3)[C@H](c3ccccc3)OC(=O)[C@H]1[C@@H]2C(=O)NC[C@H](O)c1ccccc1 | 0.626 | 0.984 | 0.445 | 0.942 | 1.37 | 1 | -1.19 | 1.16 | 0.768 | 0.0945 (inactive) | 0.423 | -0.441 (inactive) | -0.498 (inactive) | -1.56 (inactive) | -0.567 (inactive) | 0.904 | 0.111 | 0.367 | 0.792 | 1.27 |
| O=C1OCCC/C=C\[C@H]2OC34C=CCN(c5ccc6ccccc6c5)C(=O)[C@H]3N(CCCO)C(=O)[C@@H]4C12 (stereo not given in full) | 1.09 | -0.0247 | 0.984 | -1.07 | -0.45 | -0.755 | 0.333 | -0.345 | 0.576 | -0.183 (inactive) | -0.482 | 0.187 (inactive) | 2.06 (inactive) | 2.9 (inactive) | -0.942 (inactive) | -1.3 | -0.21 | -0.553 | -1.1 | -0.339 |
| C=CCNC(=O)[C@@H]1[C@H]2C(=O)O[C@H](c3ccccc3)[C@H](c3ccccc3)N2[C@H](c2ccc(O)cc2)[C@@]12C(=O)Nc1ccc(C#CCC(C(=O)OC)C(=O)OC)cc12 | -0.414 | 1.2 | 0.267 | 0.0847 | 1.24 | 0.464 | -1.22 | 0.147 | 0.0307 | -0.108 (inactive) | 0.0513 | -5.09 (inactive) | -1.02 (inactive) | -0.608 (inactive) | -0.746 (inactive) | 0.138 | -0.018 | 0.131 | 1.76 | 0.8 |
| C=CCC(OC(C)=O)[C@@H]1[C@@H](N(Cc2ccc(-c3cccc(C(F)(F)F)c3)o2)C(=O)c2cccc3ccccc23)c2cc(OCCCO)ccc2N1C(=O)Cc1ccc(OC)cc1 (stereo not given in full) | -0.0466 | -1.02 | -0.104 | -0.765 | 0.998 | -0.0117 | -0.465 | 0.229 | 0.0854 | 0.638 (inactive) | -0.307 | -2.29 (inactive) | 0.302 (inactive) | -0.593 (inactive) | 0.0843 (inactive) | -0.551 | -0.102 | -0.577 | 0.264 | 0.439 |
| COc1ccc(C#Cc2ccc3c(c2)[C@]2(C(=O)N3)[C@H](c3ccc(OCCO)cc3)N3[C@H](c4ccccc4)[C@H](c4ccccc4)OC(=O)[C@H]3[C@@H]2C(=O)N2CCc3cc(OC)c(OC)cc3C2)cc1 | 0.78 | 1.18 | 0.946 | 0.532 | 1.44 | 1.49 | -1.14 | 1.17 | 0.863 | -0.922 (inactive) | 1.04 | -0.632 (inactive) | -0.221 (inactive) | 0.478 (inactive) | 0.198 (inactive) | 1.83 | -0.308 | 0.394 | 0.722 | 2.15 |
| COCCCNC(=O)[C@@]1(Sc2ccc(C)cc2)CC(=O)N(C(C)C)[C@@H]1c1ccc(CO)cc1I | -0.578 | 0.569 | -0.0285 | -0.491 | -0.035 | -0.335 | -0.0858 | -0.21 | 0.271 | 0.805 (inactive) | -0.0469 | -4.86 (inactive) | -0.96 (inactive) | 0.0655 (inactive) | 1.35 (inactive) | -0.671 | -0.0762 | 0.154 | 1.18 | -0.005 |
| COCCOC(=O)N1C(=O)[C@@]2(c3cc(C#CCC(C(=O)OC)C(=O)OC)ccc31)[C@H](C(=O)NC[C@H](O)c1ccccc1)[C@H]1C(=O)O[C@H](c3ccccc3)[C@H](c3ccccc3)N1[C@@H]2c1ccc(O)cc1 | 2.58 | 1.17 | 0.983 | -0.6 | 0.22 | 0.501 | -0.464 | 0.464 | 1.02 | -0.296 (inactive) | 0.247 | -1.1 (inactive) | -0.766 (inactive) | -0.191 (inactive) | -0.221 (inactive) | -0.003 | -0.0509 | -0.431 | 0.413 | 0.863 |
